Source: PubChem BioAssay AID2401 (Southern Research Specialized Biocontainment Screening …, 2010)
In all, about 2,200 compounds went through this assay and about 530 (24%) were called active.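 The calls were made as follows: active = inhibition above a set limit at one or more concentrations of the dose series; inactive = inhibition under that limit at every dose.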 Only a sample is shown. Entries that show only a call come without a potency. Potency and affinity values are given separately.

Assay: nmpC-GFP reporter counter-screen in S. Typhimurium, dose response, counter-screen for PhoP regulon inhibitor project, Salmonella Typhimurium, GFP fluorescence (AID 2401);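 also: S. typhimurium with Mg-insensitive nmpC-GFP reporter grown at 10 µM Mg2+; drop in reporter fluorescence reflects general culture growth inhibition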
Settings: 4 h; series mostly up to 150 µM

| SMILES | outcome |
| --- | --- |
| CCC(CC)c1nnc(NC(=O)Oc2ccccc2)s1 | inactive |
| CCOc1cccc(CNc2ccc(O)cc2)c1OCc1ccc(Cl)cc1Cl | inactive |
| CCOc1ccc(/C(O)=C2\C(=O)C(=O)N(CCN(C)C)C2c2cccc(OC)c2OC)cc1Cl (stereo not given) | inactive |
| Cc1ccc(OCc2nnc(SCC(=O)Nc3ccc4c(c3)OCO4)n2C)cc1 | inactive |
| BrC(=C\c1ccccc1)/C=N/N1CCN(c2ccccn2)CC1 | inactive |
| CCOC(=O)N1CCN(c2nc(C)c3c(n2)CCCC3=O)CC1 | inactive |
| COC(=O)C(C)N1C(=O)S/C(=C\c2cc(C)n(-c3ccccn3)c2C)C1=O (stereo not given) | inactive |
| Cc1ccc(-c2nc3ccccc3[nH]2)cc1NC(=S)NC(=O)c1ccccc1Br | inactive |
| Cc1c(NS(=O)(=O)c2ccc(N(C)C3CCCCC3)c([N+](=O)[O-])c2)c(=O)n(-c2ccccc2)n1C | inactive |
| Cc1cc(C)cc(CC(Cc2nc3ccccc3[nH]2)c2nc3ccccc3[nH]2)c1 (stereo not given) | inactive |
| COc1ccc(C(=O)N2CCN(C(=O)c3ccco3)CC2)cc1OC | inactive |
| Cc1cccc2cc(C#N)c(N3CCN(C)CC3)nc12 | inactive |
| CCOC(=O)c1c(NC(=O)Nc2ccc(C)cc2)sc2c1CCN(C)C2 | inactive |
| CC(C)(C)C1CCc2c(sc(NC(=O)c3cccs3)c2C(=O)N2CCCCC2)C1 (stereo not given) | inactive |
| NC(=O)c1c(NC(=O)CN2C(=O)CCC2=O)sc2c1CCCCC2 | inactive |
| CCCCCOC(=O)C1=C(C)Nc2nnnn2C1c1ccc(OC)c(OC)c1OC (stereo not given) | inactive |
| CCn1nnc(-c2ccccc2NS(=O)(=O)c2ccc(S(=O)(=O)N3CCCCCC3)cc2)n1 | inactive |
| O=C(CSc1ccc2c(c1)OCCO2)NCCc1ccc(Cl)cc1Cl | inactive |
| Cc1[nH]c2ccccc2c1C(c1ccncc1)N1CCN(c2ccc(F)cc2)CC1 (stereo not given) | inactive |
| Oc1ccc(C=Nc2cccc3ncccc23)c(O)c1 | inactive |
| Oc1ccc(C=Nc2ccc3ncccc3c2)c(O)c1 | inactive |
| CCCNC(=O)COC(=O)CCC(=O)c1ccc(F)cc1 | inactive |

| SMILES | outcome |
| --- | --- |
| O=C1CC(N2CCN(Cc3ccccc3)CC2)C(=O)N1c1ccccc1 (stereo not given) | inactive |
| OCCN(Cc1ccccc1)Cc1ccc(Cl)cc1 | inactive |
| OCCNc1ccc(Cl)cc1 | inactive |
| O=C(CN1CCCCCC1)Nc1cccc(Br)c1 | inactive |
| COCCn1c(-c2ccccc2F)n[nH]c1=S | inactive |
| CCOC(=O)/C(=C/C=C/c1ccccc1)NC(=O)c1ccccc1 | inactive |
| O=c1cc(O)nc(SCc2ccccc2Cl)[nH]1 | inactive |
| O=C1c2ccccc2C(=O)N1CCCc1nc(-c2ccccn2)no1 | inactive |
| CC1=NN(c2ccc(Cl)cc2)C(=O)C1C(c1cccc(O)c1)c1c(C)[nH]n(-c2ccc(Cl)cc2)c1=O (stereo not given) | inactive |
| O=C(Nn1c(O)c(C=C2N=c3ccccc3=N2)sc1=S)c1ccc(Cl)cc1 | inactive |
| CCOC(=O)/C=C1\SCC(=O)N1CC(=O)NC1CCCCC1 | inactive |
| O=C(CN(c1ccc(F)cc1)S(=O)(=O)c1ccc2c(c1)OCCO2)NCc1cccnc1 | inactive |
| S=C(c1ccc2c(c1)OCO2)N1CCCC1 | inactive |
| COc1ccc(-c2cn[nH]c2-c2ccc(OCc3ccc([N+](=O)[O-])cc3)cc2O)cc1 | inactive |
| CCN1C(=O)/C(=C/N2CC(C)CC(C)C2)SC1=S (stereo not given) | inactive |
| Cc1cc(C(=O)N/N=C/c2cccc([N+](=O)[O-])c2O)n[nH]1 | inactive |
| Cc1cc(C(=O)N/N=C/C=C/c2ccc3c(c2)OCO3)n[nH]1 | inactive |
| O=C(N/N=C/c1cccn1-c1ccc([N+](=O)[O-])cc1)C(O)c1ccccc1 (stereo not given) | inactive |
| CC(=O)c1c(C)[nH]c(C(=O)CSc2nnc(-c3ccco3)n2Cc2ccccc2)c1C | inactive |
| Cn1cccc1C1NC(=O)c2c(sc3c2CCC(C(C)(C)C)C3)N1 (stereo not given) | inactive |
| Cc1nn(-c2ccccc2)c(C)c1C(=O)OC/C(O)=C(\C#N)c1nc2ccccc2[nH]1 | inactive |
| Cc1cc(C2=NNC(=NC3CC3)SC2)c(C)n1Cc1ccco1 | inactive |

| SMILES | outcome |
| --- | --- |
| Cc1ccc(-c2nnc(SCC(=O)N3CCCc4ccccc43)n2N)cc1 | inactive |
| COC(=O)c1sc2nc(CSc3nc4ccc(C)cc4[nH]3)[nH]c(=O)c2c1C | inactive |
| CCOC(=O)C1=C(c2ccccc2)N=C2SCC(=O)N2C1c1ccc(O)c(OC)c1 (stereo not given) | inactive |
| CCOC(=O)c1cc2ccc(OC)c(OC)c2c(=O)s1 | inactive |
| C/C(=C\c1ccco1)C1Nc2cccc3cccc(c23)N1 | inactive |
| COc1ccc(OC)c(NC(=O)c2cc3c(Cl)nc4ccccc4c3s2)c1 | inactive |
| CCOC(=O)N1CCN(C(=O)c2ccc(NC(=O)c3ccc(C)cc3)cc2)CC1 | inactive |
| C/C(=N\Nc1nc2ccccc2[nH]1)c1ccc(Cl)s1 | inactive |
| C/C(=N\Nc1nc2ccccc2[nH]1)c1cccs1 | inactive |
| COC(=O)c1cn(C(=O)c2cccs2)c2ccccc12 | inactive |
| Cc1cc(/C=N\NC(=O)c2cccs2)c(C)n1-c1ccc2ncccc2c1 | inactive |
| Cc1nc2ccccn2c1C(=O)N/N=C/c1ccccc1[N+](=O)[O-] | inactive |
| COc1c(/C=N/Nc2nc(N3CCCCC3)nc(N3CCCCC3)n2)cccc1[N+](=O)[O-] | inactive |
| C=CCOc1ccc(CNc2nn[nH]n2)cc1 | inactive |
| O=C(CCN1CCc2ccccc2C1)Nc1ccccc1F | inactive |
| Cc1cc(-c2csc(NC(=O)c3ccc(C#N)cc3)n2)c(C)n1Cc1ccco1 | inactive |
| CCOC(=O)CSc1nc2c(sc(=S)n2-c2ccccc2)c(=O)n1-c1ccc(OC)cc1OC | inactive |
| O=c1[nH]c(SCc2nc3ccccc3c(=O)n2-c2ccccc2C(F)(F)F)nc2ccccc12 | inactive |
| C/C(=N\NC(=O)c1c(Cl)c(C)nn1C)c1cccc(NC(=O)COc2ccc(Cl)cc2)c1 | inactive |
| COc1ccc(C2COC(=O)C2=N)c(NC(=O)c2ccc(Cl)cc2)c1 (stereo not given) | inactive |
| CCCCCCNCc1cccc(Br)c1 | inactive |
| COc1ccc2c(c1)OC1=C(C(=O)CCC1)C2C1=C(O)CCCC1=O (stereo not given) | inactive |

| SMILES | outcome |
| --- | --- |
| Cc1cccc(C(=O)Nc2nnc(Cc3c[nH]c4ccccc34)s2)c1 | inactive |
| Nc1ncncc1-c1ccc(Cl)cc1 | inactive |
| O=C(Nc1nc2ccc(SC(F)F)cc2s1)c1ccc2c(c1)S(=O)(=O)c1ccccc1C2=O | inactive |
| COC(=O)C1=C(CSc2nc3ccccc3o2)NC(=O)NC1c1cc(C)ccc1C (stereo not given) | inactive |
| Cc1cc(C)nc(N2CCCC(C(=O)Nc3ccc4nc(C)c(C)nc4c3)C2)n1 (stereo not given) | inactive |
| Cc1ccc(C)n1-c1cccc(N)c1 | inactive |
| O=C1CC(c2ccccc2)n2ncnc2N1 (stereo not given) | inactive |
| COC(OC)c1nc(SCC(=O)Nc2cccc(Cl)c2)ncc1C(=O)O | inactive |
| COc1ccc(Cl)cc1-c1nc(SCC(N)=O)n[nH]1 | inactive |
| COc1ccc([N+](=O)[O-])cc1NC(=O)C(C)OC(=O)c1ccccc1C(=O)c1ccc(Cl)cc1 (stereo not given) | inactive |
| CC(O)c1ccc(OCCN(C)c2ccccn2)cc1 (stereo not given) | inactive |
| COC(=O)c1ccc(COC(=O)c2ccccn2)cc1 | inactive |
| CC(C)Cc1oc(C(=O)O)cc1CN | inactive |
| c1ccc2oc(SCc3cn4ccccc4n3)nc2c1 | inactive |
| Cc1cc(C)n(-c2ccc(C(=O)Nc3nc4ccccc4s3)cc2)n1 | inactive |
| C(=N\c1nc2ccccc2n1CCN1CCCCC1)/c1cccs1 | inactive |
| CC(=O)c1cccc(NC(=O)Nc2cccs2)c1 | inactive |
| CC(C)(C)c1ccc(-c2n[nH]c(=S)n2/N=C/c2ccncc2)cc1 | inactive |
| COc1cccc(NC(=S)N/N=C2\CC(C)(C)Oc3ccc(O)cc32)c1 | inactive |
| N#CC(C#N)=c1ccc2c(c1)NC1(CCCCC1)N=2 | inactive |
| O=S1(=O)C=CC(Nc2ccccc2)C1 (stereo not given) | inactive |
| Brc1ccc(-c2cnc3n2CCCC3)cc1 | inactive |

| SMILES | outcome |
| --- | --- |
| O=C(Nc1nccs1)c1cc(-c2ccco2)nc2ccccc12 | inactive |
| COc1ccccc1-c1cc(C(=O)Nc2cc(C)nn2-c2ccccc2)no1 | inactive |
| CCCOC(=O)C(C)n1cnc2sc(C)c(C)c2c1=O (stereo not given) | inactive |
| COc1cc(C)nc(Nc2nc(C)c(C(C)=O)s2)n1 | inactive |
| O=C(CSc1nnc(-c2cccs2)n1-c1ccccc1)NCc1ccc2c(c1)OCO2 | inactive |
| O=C(CCN1C(=O)c2ccccc2C1=O)Nc1ccc(-c2cn3ccsc3n2)cc1 | inactive |
| Cc1cccc(C)c1NC(=O)CSc1nnc(NC(=O)CN2CCOCC2)s1 | inactive |
| C(=N\N1CCN(C2c3ccccc3-c3ccccc32)CC1)/c1cccs1 | inactive |
| COc1cc([N+](=O)[O-])ccc1NC(=O)CN(C)C | inactive |
| Nc1nnc(CC(=O)N/N=C\c2cc([N+](=O)[O-])ccc2O)s1 | inactive |
| Cc1ccc(N=Nc2ccc(O)c(/C=N\NC(=O)c3ccc(N)cc3)c2)cc1C | inactive |
| Cc1cc(/C=N/NC(=O)c2cccc([N+](=O)[O-])c2)c(C)n1-c1ccc(Cl)cc1Cl | inactive |
| O=C(N/N=C/c1ccc(Cl)cc1Cl)c1cccc(F)c1 | inactive |
| O=C(N/N=C/C1C(c2ccccc2)C1(Cl)Cl)c1cccc(Cl)c1 (stereo not given) | inactive |
| C/C(=N\NC(=O)C1CC1c1ccccc1)c1cccc([N+](=O)[O-])c1 (stereo not given) | inactive |
| COc1cccc(NC(=O)NCCCN2CCN(c3ccc(F)cc3)CC2)c1 | inactive |
| COc1cc(C2C(C(=O)c3ccc(C)o3)=C(O)C(=O)N2CCc2ccccc2)ccc1O (stereo not given) | inactive |
| CC(C)NC(=O)CSc1nc(N)c(NC(=O)c2ccccc2F)c(=O)[nH]1 | inactive |
| Cc1ccc(Cl)cc1-c1ccc(/C=N/n2cnnc2)o1 | inactive |
| Cc1cccc(C)c1NC(=O)CCCSc1nnc(-c2ccc(Cl)cc2)n1-c1ccccc1 | inactive |
| CCCCn1c(-c2ccccc2)nc2c(=O)n(C)c(=O)[nH]c21 | inactive |
| Cc1noc(C)c1CSc1nc2ccccc2nc1NS(=O)(=O)c1ccc(Cl)cc1 | inactive |
